Compounds without any hit were thinned out: in the full panel of roughly 79,000, 15% have a hit. Calls of active or inactive are those of the source. Rule as the data show it: active = growth inhibition above about 70%; inactive = the rest.
How the values were obtained:
[1] = NCI Yeast Anticancer Drug Screen. Data for the rad52 strain (AID 147);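 also: 0% = growth of vehicle-treated control cultures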; details: S. cerevisiae rad52 mutant growth inhibition, stronger effect = higher value
Outline: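 Screen used a yeast mutant impaired in DNA repair. After compound exposure, growth was measured. Values reflect inhibition compared with vehicle-treated cells.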

[2] = NCI Yeast Anticancer Drug Screen. Data for the wt1 strain (AID 149);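 also: 0% = growth of vehicle-treated wt1 cultures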; details: S. cerevisiae wt1 strain (SPY 50644) growth inhibition, stronger effect = higher value
Outline: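 Yeast wt1 strain exposed to compounds; growth inhibition measured relative to vehicle-treated controls.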

[3] = NCI Yeast Anticancer Drug Screen. Data for the rad50EPP+ strain (AID 151);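 also: 0% = growth of vehicle-treated control cultures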; details: S. cerevisiae rad50 mutant strain, stronger effect = higher value
Outline: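 Exposing the rad50EPP+ strain to each compound, growth was compared with vehicle-only cultures to give inhibition.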

[4] = NCI Yeast Anticancer Drug Screen. Data for the mgt1 strain (AID 153); details: S. cerevisiae mgt1 mutant growth inhibition, stronger effect = higher value
Outline: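 Genetically defined yeast (mgt1) treated with compound; inhibition of growth expressed against vehicle-treated controls.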

[5] = NCI Yeast Anticancer Drug Screen. Data for the rad50 strain (AID 155);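 also: 0% = growth of vehicle-only cultures of the same strain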; details: S. cerevisiae rad50 strain growth inhibition, stronger effect = higher value
Outline: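 Yeast carrying a defined DNA repair defect were exposed to test compounds, and growth was compared with vehicle-treated controls to give percent inhibition.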

[6] = NCI Yeast Anticancer Drug Screen. Data for the mec2-1 strain (AID 157); details: S. cerevisiae mec2-1 strain, stronger effect = higher value
Outline: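 Readout is yeast growth inhibition, normalised to vehicle-treated controls, in the mec2-1 strain exposed to compound.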

[7] = NCI Yeast Anticancer Drug Screen. Data for the rad14 strain (AID 159);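 also: 0% = growth of vehicle-treated control cultures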; details: S. cerevisiae rad14 strain growth inhibition, stronger effect = higher value
Outline: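 Yeast cells carrying a defined DNA-repair defect were exposed to compounds, and growth inhibition was calculated relative to vehicle-treated control cultures.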

[8] = NCI Yeast Anticancer Drug Screen. Data for the sgs1 mgt1 strain (AID 161);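 also: 0% = growth of cultures given vehicle only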; details: S. cerevisiae sgs1 mgt1 strain, stronger effect = higher value
Outline: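 Percent growth inhibition was derived by comparing compound-exposed mutant yeast with vehicle-exposed cultures. The strain carries alterations in DNA damage repair.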

[9] = NCI Yeast Anticancer Drug Screen. Data for the CLN2oe strain (AID 163);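 also: 0% = growth of vehicle-only control cultures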; details: S. cerevisiae CLN2oe strain, stronger effect = higher value
Outline: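 Values reflect how much compound exposure reduced yeast growth, referenced to vehicle-exposed cells. Assay organism is a strain with a defined genetic change affecting cell-cycle control.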

[10] = NCI Yeast Anticancer Drug Screen. Data for the cln2 rad14 strain (AID 165);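 also: 0% = growth equal to vehicle treated cultures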; details: S. cerevisiae cln2 rad14 strain, stronger effect = higher value
Outline: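 Relative to vehicle controls, growth inhibition of compound-treated cln2 rad14 yeast was recorded.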

[11] = NCI Yeast Anticancer Drug Screen. Data for the bub3 strain (AID 167); details: S. cerevisiae bub3 mutant strain, stronger effect = higher value
Outline: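 Compounds were applied to a genetically altered yeast strain carrying a cell-cycle control defect. Growth inhibition was scored against vehicle-treated controls.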

[12] = NCI Yeast Anticancer Drug Screen. Data for the wt2 strain (AID 169);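 also: 0% = growth of vehicle-treated yeast cultures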; details: S. cerevisiae wt2 strain growth inhibition, stronger effect = higher value
Outline: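 Values express reduction in yeast growth under compound treatment, referenced to vehicle-treated cells.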

[13] = NCI Yeast Anticancer Drug Screen. Data for the mlh1 strain (AID 171);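 also: 0% = growth of vehicle-treated control cultures of the same strain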; details: S. cerevisiae mlh1 strain growth inhibition, stronger effect = higher value
Outline: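 Steps: expose the defined-mutant yeast strain to compound; expose a parallel culture to vehicle; measure growth; express compound effect as inhibition relative to the vehicle culture.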

[14] = NCI Yeast Anticancer Drug Screen. Data for the sgs1 strain (AID 173);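 also: 0% = growth of vehicle-only control cultures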; details: S. cerevisiae sgs1 mutant, stronger effect = higher value
Outline: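 Treat defined-mutant yeast with compound; measure growth; calculate inhibition relative to vehicle-treated cells.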

[15] = NCI Yeast Anticancer Drug Screen. Data for the mlh1 rad18 strain (AID 175); details: S. cerevisiae mlh1 rad18 strain growth inhibition, stronger effect = higher value
Outline: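 Test agents were incubated with a yeast strain of defined genotype (DNA damage repair defect). Inhibition of growth was derived by comparison with vehicle-exposed cultures.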

[16] = NCI Yeast Anticancer Drug Screen. Data for the rad18 strain (AID 177); details: S. cerevisiae rad18 mutant growth inhibition, stronger effect = higher value
Outline: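 A genetically defined yeast mutant impaired in DNA damage repair was treated with test compounds, then its growth was measured against cultures receiving vehicle alone.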

[17] = at 5.0 µM (retest, dose inferred, filed as 0.5)
[18] = at 50.0 µM (retest, dose inferred, filed as 5.0)

Measured: growth inhibition

CCN(CC)CCN(C)CCc1ccc(Br)cc1
active: [1]; at 100.0 µM 91% | [2]; at 100.0 µM 83% | [4]; at 33.0 µM 84% | [4]; at 100.0 µM 96% | [5]; at 100.0 µM 85% | [6]; at 100.0 µM 78% | [7]; at 33.0 µM 87% | [7]; at 100.0 µM 97% | [9]; at 100.0 µM 89% | [11]; at 100.0 µM 84% | [12]; at 100.0 µM 94% | [13]; at 100.0 µM 94% | [14]; at 33.0 µM 85% | [14]; at 100.0 µM 94% | [16]; at 100.0 µM 91%
inactive: [1]; at 1.2 µM 12% | [1]; at 3.7 µM 19% | [1]; at 11.0 µM 37% | [1]; at 33.0 µM 48% | [2]; at 1.2 µM 5% | [2]; at 3.7 µM 11% | [2]; at 11.0 µM 19% | [2]; at 33.0 µM 32% | [3]; at 1.2 µM -3% | [3]; at 3.7 µM -3% | [3]; at 11.0 µM -2% | [3]; at 33.0 µM -2% | [3]; at 100.0 µM -3% | [4]; at 1.2 µM 5% | [4]; at 3.7 µM 10% | [4]; at 11.0 µM 40% | [5]; at 1.2 µM 7% | [5]; at 3.7 µM 10% | [5]; [17] -6% | [5]; at 11.0 µM 20% | [5]; at 33.0 µM 50% | [5]; [18] 11% | [5]; at 50.0 µM 31.8% | [6]; at 1.2 µM 10% | [6]; at 3.7 µM 17% | [6]; [17] 8% | [6]; at 11.0 µM 26% | [6]; at 33.0 µM 43% | [6]; [18] 26% | [6]; at 50.0 µM 33.6% | [7]; at 1.2 µM 15% | [7]; at 3.7 µM 36% | [7]; at 11.0 µM 57% | [8]; [17] 5% | [8]; [18] 41% | [8]; at 50.0 µM 68.4% | [9]; at 1.2 µM 11% | [9]; at 3.7 µM 15% | [9]; at 11.0 µM 35% | [9]; at 33.0 µM 64% | [10]; [17] 10% | [10]; [18] 52% | [10]; at 50.0 µM 53.4% | [11]; at 1.2 µM 10% | [11]; at 3.7 µM 16% | [11]; [17] 13% | [11]; at 11.0 µM 35% | [11]; at 33.0 µM 67% | [11]; [18] 21% | [11]; at 50.0 µM 53.5% | [12]; at 1.2 µM 6% | [12]; at 3.7 µM 11% | [12]; at 11.0 µM 33% | [12]; at 33.0 µM 68% | [13]; at 1.2 µM 7% | [13]; at 3.7 µM 13% | [13]; at 11.0 µM 31% | [13]; at 33.0 µM 60% | [14]; at 1.2 µM 10% | [14]; at 3.7 µM 23% | [14]; at 11.0 µM 49% | [15]; [17] -29% | [15]; [18] 25% | [15]; at 50.0 µM 68.3% | [16]; at 1.2 µM 11% | [16]; at 3.7 µM 32% | [16]; at 11.0 µM 54% | [16]; at 33.0 µM 66%

O=C1C(Br)=C(c2ccccc2)O/C1=C/C(=O)c1ccc(Br)cc1
inactive: [1]; at 1.2 µM 2% | [1]; at 3.7 µM 6% | [1]; at 11.0 µM 12% | [1]; at 33.0 µM 26% | [2]; at 1.2 µM 3% | [2]; at 3.7 µM 5% | [2]; at 11.0 µM 10% | [2]; at 33.0 µM 16% | [2]; at 100.0 µM 44% | [3]; at 1.2 µM 9% | [3]; at 3.7 µM 22% | [3]; at 11.0 µM 59% | [4]; at 1.2 µM 2% | [4]; at 3.7 µM 5% | [4]; at 11.0 µM 10% | [4]; at 33.0 µM 36% | [5]; at 1.2 µM 4% | [5]; at 3.7 µM 5% | [5]; [17] -21% | [5]; at 11.0 µM 11% | [5]; at 33.0 µM 18% | [5]; [18] 34% | [5]; at 50.0 µM 24.2% | [5]; at 100.0 µM 49% | [6]; at 1.2 µM -1% | [6]; at 3.7 µM 5% | [6]; [17] -6% | [6]; at 11.0 µM 8% | [6]; at 33.0 µM 20% | [6]; [18] 25% | [6]; at 50.0 µM 21.1% | [7]; at 1.2 µM 3% | [7]; at 3.7 µM 6% | [7]; at 11.0 µM 13% | [7]; at 33.0 µM 28% | [8]; [17] -7% | [8]; [18] 39% | [8]; at 50.0 µM 53.9% | [9]; at 1.2 µM 1% | [9]; at 3.7 µM 1% | [9]; at 11.0 µM 4% | [9]; at 33.0 µM 9% | [9]; at 100.0 µM 18% | [10]; [17] -13% | [10]; [18] 12% | [10]; at 50.0 µM 29.7% | [11]; at 1.2 µM -2% | [11]; at 3.7 µM -2% | [11]; [17] -16% | [11]; at 11.0 µM -1% | [11]; at 33.0 µM 6% | [11]; [18] 21% | [11]; at 50.0 µM 15.4% | [12]; at 1.2 µM 1% | [12]; at 3.7 µM 3% | [12]; at 11.0 µM 7% | [12]; at 33.0 µM 31% | [12]; at 100.0 µM 69% | [13]; at 1.2 µM -2% | [13]; at 3.7 µM 1% | [13]; at 11.0 µM 9% | [13]; at 33.0 µM 20% | [14]; at 1.2 µM 1% | [14]; at 3.7 µM 5% | [14]; at 11.0 µM 15% | [14]; at 33.0 µM 37% | [15]; [17] -16% | [15]; [18] 62% | [15]; at 50.0 µM 52.6% | [16]; at 1.2 µM 2% | [16]; at 3.7 µM 3% | [16]; at 11.0 µM 13% | [16]; at 33.0 µM 25%
active: [1]; at 100.0 µM 75% | [3]; at 33.0 µM 84% | [3]; at 100.0 µM 86% | [4]; at 100.0 µM 88% | [6]; at 100.0 µM 92% | [7]; at 100.0 µM 96% | [11]; at 100.0 µM 84% | [13]; at 100.0 µM 89% | [14]; at 100.0 µM 94% | [16]; at 100.0 µM 79%

Reference: PubChem BioAssay (NCI)
